PubChem BioAssay
Values joined by “and” are separate entries in the source; they are usually repeats but may differ in a detail not shown here. Identical values can stand only once. Where a SMILES comes first, the peptide text is derived from it. The star is where a group is joined. Boc = CC(C)(C)OC(=O)*

Tests used:
[1] = test system: Botulinum neurotoxin type F light chain protease (Clostridium botulinum); assay: Botulinum neurotoxin type F light chain protease inhibition, multiplex microsphere flow cytometry, validation set (AID 588459); details: multiplex microsphere protease substrate cleavage assay, at 10 µM, stronger effect = higher value
[2] = target: Botulinum neurotoxin type A (Clostridium botulinum) (UniProt P0DPI0); assay: BoNT/A light chain protease inhibitors, biochemical, multiplex microsphere flow cytometry, validation set (AID 588460); details: at 10 µM, stronger effect = higher value
[3] = target: Lethal factor (Bacillus anthracis) (UniProt P15917); assay: Lethal factor protease inhibitors, Bacillus anthracis, multiplex microsphere cleavage assay, validation set (AID 588461); details: flow cytometry, at 10 µM, stronger effect = higher value

Measured: inhibition

Sequence of Lethal factor (Bacillus anthracis) (P15917 whole entry, looked up): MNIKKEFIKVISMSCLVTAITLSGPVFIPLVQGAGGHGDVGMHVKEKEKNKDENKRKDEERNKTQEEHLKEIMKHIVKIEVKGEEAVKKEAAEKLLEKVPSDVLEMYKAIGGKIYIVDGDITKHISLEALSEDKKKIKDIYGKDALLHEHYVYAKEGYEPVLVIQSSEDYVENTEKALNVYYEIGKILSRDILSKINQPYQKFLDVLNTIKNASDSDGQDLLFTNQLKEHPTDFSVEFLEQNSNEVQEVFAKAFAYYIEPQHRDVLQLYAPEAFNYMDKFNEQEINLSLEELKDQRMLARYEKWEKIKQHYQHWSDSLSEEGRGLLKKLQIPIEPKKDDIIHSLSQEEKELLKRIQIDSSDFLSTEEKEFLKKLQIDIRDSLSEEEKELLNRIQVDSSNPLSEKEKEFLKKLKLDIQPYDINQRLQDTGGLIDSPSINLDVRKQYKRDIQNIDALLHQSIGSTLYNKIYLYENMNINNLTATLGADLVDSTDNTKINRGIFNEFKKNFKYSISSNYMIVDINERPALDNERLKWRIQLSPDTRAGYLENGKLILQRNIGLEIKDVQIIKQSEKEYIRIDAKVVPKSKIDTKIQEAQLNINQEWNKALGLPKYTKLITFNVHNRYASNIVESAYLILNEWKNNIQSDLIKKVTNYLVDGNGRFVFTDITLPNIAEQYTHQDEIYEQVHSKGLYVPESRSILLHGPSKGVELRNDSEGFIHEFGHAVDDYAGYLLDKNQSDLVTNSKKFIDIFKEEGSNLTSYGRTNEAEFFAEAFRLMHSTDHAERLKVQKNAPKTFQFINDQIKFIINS
Sequence of Botulinum neurotoxin type A (Clostridium botulinum) (P0DPI0 whole entry, looked up): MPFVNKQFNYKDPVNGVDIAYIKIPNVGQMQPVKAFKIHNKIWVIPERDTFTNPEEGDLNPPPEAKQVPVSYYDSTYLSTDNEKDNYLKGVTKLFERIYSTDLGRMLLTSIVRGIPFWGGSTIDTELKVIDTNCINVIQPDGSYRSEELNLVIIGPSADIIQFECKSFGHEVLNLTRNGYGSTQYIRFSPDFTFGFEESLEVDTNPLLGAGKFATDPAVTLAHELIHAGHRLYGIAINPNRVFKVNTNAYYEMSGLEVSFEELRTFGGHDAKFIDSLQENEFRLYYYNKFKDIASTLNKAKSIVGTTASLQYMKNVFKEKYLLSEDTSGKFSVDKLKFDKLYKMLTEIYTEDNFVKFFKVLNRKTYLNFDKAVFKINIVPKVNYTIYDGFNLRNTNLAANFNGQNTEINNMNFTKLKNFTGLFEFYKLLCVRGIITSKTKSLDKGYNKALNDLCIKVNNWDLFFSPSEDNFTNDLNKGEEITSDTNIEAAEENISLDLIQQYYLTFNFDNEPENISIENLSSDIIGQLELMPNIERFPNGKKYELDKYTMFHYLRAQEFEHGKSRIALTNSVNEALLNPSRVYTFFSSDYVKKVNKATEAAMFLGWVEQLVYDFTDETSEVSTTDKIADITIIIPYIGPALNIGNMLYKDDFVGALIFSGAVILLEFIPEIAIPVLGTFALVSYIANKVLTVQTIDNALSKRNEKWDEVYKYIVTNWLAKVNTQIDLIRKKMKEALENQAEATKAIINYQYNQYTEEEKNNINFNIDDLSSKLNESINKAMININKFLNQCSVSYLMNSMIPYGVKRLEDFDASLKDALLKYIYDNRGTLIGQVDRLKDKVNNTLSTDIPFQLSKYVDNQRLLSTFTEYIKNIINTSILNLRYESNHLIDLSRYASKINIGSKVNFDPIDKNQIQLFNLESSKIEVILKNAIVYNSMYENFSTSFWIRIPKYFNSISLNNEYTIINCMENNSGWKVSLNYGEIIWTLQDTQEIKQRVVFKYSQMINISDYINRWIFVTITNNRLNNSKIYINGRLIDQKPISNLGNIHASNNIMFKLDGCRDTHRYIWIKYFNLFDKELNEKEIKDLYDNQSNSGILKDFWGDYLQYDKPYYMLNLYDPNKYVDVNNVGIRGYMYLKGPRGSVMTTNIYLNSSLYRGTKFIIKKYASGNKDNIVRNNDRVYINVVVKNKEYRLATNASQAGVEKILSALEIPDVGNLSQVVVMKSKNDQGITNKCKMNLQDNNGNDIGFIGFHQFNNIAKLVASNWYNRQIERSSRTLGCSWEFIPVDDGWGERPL

c1ccc2[nH]c(-c3cscn3)nc2c1
inactive: [1] 1.2% | [2] 0.1% | [3] -4%

Nc1[nH]c(=O)ncc1F
inactive: [1] 1.1% | [2] -0.5% | [3] 0%

CC1(C)Cc2nc3sc4c(=O)n(CC(N)=O)cnc4c3cc2CO1
inactive: [1] -0.6% | [2] 1.1% | [3] -3.8%

CN(C)CCC(c1ccc(Br)cc1)c1ccccn1 (stereo not given)
inactive: [1] 1.3% | [2] -0.7% | [3] -8.1%

CCc1ccc2oc(=O)cc(CN3CCC(C)CC3)c2c1
inactive: [1] 5.5% | [2] 0.8% | [3] 1.4%

Fc1cccc(Cc2noc(CN3CCN(c4cnccn4)CC3)n2)c1
inactive: [1] 3.7% | [2] -1.3% | [3] 0.5%

CCn1c(C)cc2c(c1=O)C(c1ccccc1)C(C(=O)OC)=C(N)O2 (stereo not given)
inactive: [1] 0.3% | [2] -0.9% | [3] -3.3%

O=c1[nH]c(=O)n(C2CCCO2)cc1F (stereo not given)
inactive: [1] -5.7% | [2] -0.7% | [3] 1.8%

COc1c(O)ccc2c1CN1CCc3cc4c(cc3C1C2)OCO4 (stereo not given)
inactive: [1] -8.1% | [2] -2.1% | [3] -16.1%

COc1ccc(OC)c(C(=O)c2coc3ccc(O)cc23)c1
inactive: [1] -0.5% | [2] -1.6% | [3] 7%

CCN(CC)CC(=O)Nc1c(C)cccc1C
inactive: [1] 2.8% and -0.5% | [2] 0.5% and -2.3% | [3] -6.6% and -3.8%

Cc1[nH]c2ccccc2c1C(=O)C(=O)NCc1ccco1
inactive: [1] 0.1% | [2] -0.7% | [3] -5.5%

CC(C)CC(NC(=O)C1CCCN1C(=O)OC(C)(C)C)C(=O)NCC(N)=O (stereo not drawn) (Boc-Pro-Leu-Gly-NH2; configuration not given here)
inactive: [1] 3.5% | [2] 0.3% | [3] 4.3%

O=C(c1cccnc1)N1N=C(C2CC2)CC1(O)C(F)(F)F (stereo not given)
inactive: [1] 2% | [2] 1% | [3] 4.2%

O=C(NCCN1CCN(c2ccccc2)CC1)c1cccc(Br)c1
inactive: [1] -4.4% | [2] -2.3% | [3] -6.4%

CC(=O)Oc1ccc2c(=O)c(Oc3ccccc3[N+](=O)[O-])coc2c1
inactive: [1] 0.2% | [2] -1.2% | [3] -6.2%

Cc1cc(=O)[nH]c(=S)[nH]1
inactive: [1] -3.5% | [2] -3.3% | [3] -7.5%

CSc1ccc(CN2CCN(CCC(C)C)C(CCO)C2)cc1 (stereo not given)
inactive: [1] 2.2% | [2] 0.1% | [3] -3.3%

O[C@H]1COC2C1OC[C@@H]2O (stereo not given in full)
inactive: [1] -2.3% | [2] -0.4% | [3] 0%

O=C(NC(=S)Nc1ccc2c(c1)OCCO2)c1ccccc1F
inactive: [1] 2.3% | [2] 0.4% | [3] -3%

CCS(=O)(=O)Nc1cc(OC)c(OC)cc1Cc1nccc2cc(OC)c(OC)cc12
inactive: [1] 0.2% | [2] 0.4% | [3] -0.6%

CC(=O)SC1CC2=CC(=O)CCC2(C)C2CCC3(C)C(CCC34CCC(=O)O4)C12 (stereo not given)
inactive: [1] 0% | [2] 0.1% | [3] -5.9%

CCOC(=O)N1c2ccccc2C=CC1OCC (stereo not given)
inactive: [1] -1.1% | [2] -0.5% | [3] 3.6%

OC[C@H]1O[C@@H](n2cnc3c(NC4CCCC4)ncnc32)[C@H](O)[C@@H]1O
inactive: [1] -1.4% | [2] 0.2% | [3] -6.9%

COc1ccc2cc(C(=O)OC(C)C)sc(=O)c2c1OC
inactive: [1] 0% | [2] 1.8% | [3] -5.8%

CCOC(=O)c1cccc(C(=O)OCC)n1
inactive: [1] 3.1% | [2] -0.6% | [3] -6.9%

COc1ccc(CCCC(=O)O)c(C)c1
inactive: [1] -0.2% | [2] 0.1% | [3] 6.1%

COc1ccc2c(CC(=O)NCC3CCC(C(=O)O)CC3)cc(=O)oc2c1 (stereo not given)
inactive: [1] 1% | [2] -0.1% | [3] 3.6%

COc1ccc(C2CNC(=O)C2)cc1OC1CCCC1 (stereo not given)
inactive: [1] 7.8% | [2] -0.3% | [3] 1%

COc1ccc(NC(=O)C2CSC3c4ccccc4C(=O)N23)cc1 (stereo not given)
inactive: [1] -0.5% | [2] -0.2% | [3] -3.8%
